Reference: PubChem BioAssay (NCATS)
Inconclusive results are not listed. The source made the active and inactive calls. Unless noted, the call rests on the fitted dose curve; in most records, active means well fitted curve in the direction sought with a large enough effect; inconclusive means small, poorly fitted or top-dose-only effect, or another doubt; inactive means no such curve, though single readings can be large; an effect the other way counts as inactive or inconclusive.

Legend:
[1] = qHTS for Inhibitors of Plasmodium falciparum (DD2) proliferation (AID 504314);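 further: parasite DNA measured by SYBR Green fluorescence after red cell lysis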
In short: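 SYBR Green growth assay: 72 h compound exposure of infected red cells (2.5% hematocrit, 0.3% parasitemia), then lysis and overnight dye staining, fluorescence 485/535 nm. Values scaled between DMSO and 0.29 uM artemisinin controls.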

[2] = qHTS for Inhibitors of Plasmodium falciparum (7G8) proliferation (AID 504316); further: nearly all actives have a fitted effect of over 65% in size
In short: (§1)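 Parasite growth measured as SYBR Green DNA fluorescence (ex 485, em 535 nm) after overnight lysis following 72 h culture at 37 °C, 0.3% parasitemia, 2.5% hematocrit. Values normalized against DMSO and 0.29 uM artemisinin controls, with plate-stack correction.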

[3] = qHTS for Inhibitors of Plasmodium falciparum (HB3) proliferation (AID 504318); further: nearly all actives have a fitted effect of over 60% in size
In short: as §1

[4] = qHTS for Inhibitors of Plasmodium falciparum (CP250) proliferation (AID 504320)
In short: as §1

[5] = S16 Schwann cell PMP22 intronic element beta-lactamase assay (AID 624044; calls by dose curve; further: nearly all actives have a fitted effect of over 15% in size; further: potency means the concentration at half of the fitted maximal effect); details: S16 rat Schwann cells, PMP22 element beta-lactamase FRET, 24 h; ratio activity, negative = inhibition: at 38.3 µM (top of the series)
In short: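 Beta-lactamase reporter under a PMP22 intronic regulatory element in stable S16 rat Schwann cells; 24 h compound exposure. 460 nm blue signal normalized between DMSO (0%) and potassium clavulanate, with 535 nm FRET tracking viability; curves classed by r2 and response.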

[6] = tested on: CP335; experiment: qHTS profiling for inhibitors of Plasmodium falciparum proliferation (AID 504749); further: nearly all actives have a fitted effect of over 60% in size; further: potency means the concentration at half of the fitted maximal effect; details: P. falciparum in erythrocytes, SYBR Green DNA, 72 h; series mostly up to 28.7 µM
In short: (§2)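 Each compound contacts P. falciparum-infected red blood cells for 72 h at 37 C; lysis buffer (Tris, EDTA, saponin, Triton X, SYBR Green I) is added and fluorescence measured next morning; values normalized to controls.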

[7] = tested on: DIV14; experiment: as above; details: P. falciparum in erythrocytes, SYBR Green DNA, 72 h; series mostly up to 28.7 µM
In short: as §2

[8] = tested on: ICS; experiment: as above; details: P. falciparum in erythrocytes, SYBR Green DNA, 72 h; series mostly up to 28.7 µM
In short: as §2

[9] = tested on: PC26; experiment: as above; details: P. falciparum in erythrocytes, SYBR Green DNA, 72 h; series mostly up to 28.7 µM
In short: as §2

[10] = molecular target: Mitogen-activated protein kinase 10 (Mus musculus) (UniProt Q61831); experiment: JNK3 AlphaScreen Assay (AID 530; active means well fitted curve in either direction with a large enough effect, not every such curve was filed as active;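 further: kinase came from lysate of stimulated human HepG2 cells; signal reports phosphorylation of biotinylated GST-cJun 1-79 at Ser73 with 10 µM ATP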)
In short: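 Activity was read by AlphaScreen after JNK3-containing HepG2 lysate (cytokine pre-activated) phosphorylated biotinylated GST-cJun with 10 uM ATP at room temperature. Phospho-Ser73 cJun antibody with Protein-A acceptor beads provided detection.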

[11] = molecular target: Tumor susceptibility gene 101 protein (Homo sapiens) (UniProt Q99816); experiment: qHTS Assay for Iinhibitors of HIV-1 Budding by Blocking the Interaction of PTAP/TSG101: Hit Validation (AID 651600); further: nearly all actives have a fitted effect of over 70% in size
Chain of Tumor susceptibility gene 101 protein (Homo sapiens) (Q99816 whole entry, looked up, the tested form may be a part): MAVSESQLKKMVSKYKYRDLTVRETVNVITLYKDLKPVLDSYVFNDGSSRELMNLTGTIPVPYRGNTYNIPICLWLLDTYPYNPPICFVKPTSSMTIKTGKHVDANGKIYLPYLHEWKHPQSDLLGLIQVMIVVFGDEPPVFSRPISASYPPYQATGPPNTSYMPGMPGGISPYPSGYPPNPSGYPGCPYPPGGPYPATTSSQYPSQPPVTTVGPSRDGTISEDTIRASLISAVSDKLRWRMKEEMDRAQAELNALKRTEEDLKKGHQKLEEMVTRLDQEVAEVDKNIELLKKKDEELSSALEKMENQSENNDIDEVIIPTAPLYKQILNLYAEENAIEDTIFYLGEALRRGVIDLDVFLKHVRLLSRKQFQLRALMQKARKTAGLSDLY
In short: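 Displacement of a FITC-labeled PTAP-motif peptide (50 nM) from the Tsg101 binding domain (10 uM) was monitored by fluorescence polarization after a 20 min room-temperature incubation.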

Measured: Potency

CCN1C(=O)N[C@H](c2ccccc2)C(C(C)=O)=C1C
inactive: [1] | [2] | [3] | [4]

COC(=O)CCCC1=CC2=CC(=O)C(C)(OC(=O)c3cccs3)C(=O)C2=CN1c1ccc(CO)cc1 (stereo not given)
inactive: [1] | [2] | [3] | [4]

COC/C=C/C1=CC2=CC(=O)C(C)(OC(=O)c3cnc4ccccc4n3)C(=O)C2=CN1C1CCCCC1 (stereo not given)
inactive: [1] | [2] | [3] | [4]

COC(=O)C1=C(C(=O)OC)[C@@H]2N(C)c3ccccc3[C@@]23C[C@@H](C(=O)OC)N(C(=O)C2CCC2)C3=N1
inactive: [1] | [2] | [4]

CCCCC1=CC2=CC(=O)C(C)(OC(=O)CC)C(=O)C2=CN1Cc1ccc(OC)cc1 (stereo not given)
inactive: [1] | [2] | [3] | [4]

COC(=O)C1=C(C(=O)OC)[C@@H]2N(C)c3ccc(OC)cc3[C@@]23C[C@@H](C(=O)OC)N(C(=O)c2ccc(Br)cc2)C3=N1
inactive: [1] | [2] | [4]

CCN1C(=O)N[C@@H](c2cccc(C(F)(F)F)c2)[C@@H](C(=O)OC)[C@H]1C
inactive: [1] | [2] | [3] | [4]

COC(=O)CCCC1=CC2=C(c3ccccc3)C(=O)C(C)(OC(=O)C3CCCC3)C(=O)C2=CN1CC1CC1 (stereo not given)
inactive: [1] | [2] | [4]

CC(C)OCCCN1C=C2C(=O)C(C)(OC(=O)CCc3ccccc3)C(=O)C=C2C=C1c1ccc(C#N)cc1 (stereo not given)
inactive: [1] | [2] | [3] | [4]

CC(c1ncncc1F)[C@](O)(Cn1cncn1)c1ccc(F)cc1F (stereo not given in full)
inactive: [5] | [6] | [7] | [8] | [9]

COC(=O)C1=C(C(=O)OC)[C@@H]2Nc3ccccc3[C@@]23C[C@@H](C(=O)OC)N(S(=O)(=O)c2ccc(C)cc2)C3=N1
inactive: [1] | [2] | [3] | [4]

COC(=O)C1=C(C)N(CC2CC2)C(=O)N[C@H]1c1ccccc1
inactive: [1] | [2] | [4]

COC(=O)[C@@H]1[C@H](CCc2ccccc2)NC(=O)N(Cc2ccccc2)[C@@H]1C
inactive: [1] | [2] | [3]

CCOC(=O)CN1C(=O)N[C@@H](c2cccc(F)c2)C(C(=O)OC)=C1C
inactive: [1] | [2] | [3] | [4]

CC(=O)NC[C@@H]1CN(c2ccc(N3CCOCC3)c(F)c2)C(=O)O1
inactive: [6] | [7] | [8] | [9]

CC#CCN1c2ccccc2[C@]23C[C@@H](C(=O)OC)N=C2NC(C(=O)OC)=C(C(=O)OC)[C@H]13
inactive: [1] | [2] | [4]

C[C@H]1Cc2c(-c3ccccc3)nc3c(c2CO1)CN(C(=O)C1CC1)CC3
inactive: [1] | [2] | [3] | [4]

CCOC(=O)CN1C(=O)N[C@@H](c2cccc(F)c2)C(C(C)=O)=C1C
inactive: [1] | [2] | [3] | [4]

O=c1[nH]c(=O)n(C2C[C@H](O)[C@@H](CO)O2)cc1C(F)(F)F (stereo not given in full)
inactive: [6] | [7] | [8] | [9]

COC(=O)C1=C(C(=O)OC)[C@@H]2Nc3ccccc3[C@@]23C[C@@H](C(=O)OC)N(C(C)=O)C3=N1
inactive: [1] | [2] | [3] | [4]

COc1cc2c(cc1O)CCN[C@@]21CS[C@H]2c3c(OC(C)=O)c(C)c4c(c3C(COC1=O)N1C2C2c3c(cc(C)c(OC)c3O)CC([C@@H]1O)N2C)OCO4 (stereo not given in full)
active: [6] 0.4 nM | [7] 0.4 nM | [8] 0.9 nM | [9] 1.3 nM

COC(=O)[C@@]1(Cc2ccc(OC)cc2)[C@H]2c3cc(C(=O)N4CCCC4)n(CCSCCO)c3C[C@H]2CN1C(=O)c1ccccc1
inactive: [10]

COC(=O)C1[C@@H](OC)C(OC(=O)COc2ccc(OC)cc2)C[C@@H]2CN3CCc4c([nH]c5cc(OC)ccc45)[C@H]3C[C@H]12 (stereo not given in full)
inactive: [5]
active: [6] 12000 nM | [7] 7570 nM | [8] 5010 nM

COc1cccc2c1C(=O)c1c(O)c3c(c(O)c1C2=O)C[C@@](O)(C(=O)CO)C[C@@H]3OC1CC(N)C(O)C(C)O1 (stereo not given in full)
active: [5] 354 nM | [6] 1200 nM | [7] 1690 nM | [8] 631 nM | [9] 4780 nM
inactive: [11]

Cc1ccc(/C=C2/C(=O)C3(C)CCC2C3(C)C)cc1 (stereo not given)
inactive: [7] | [8] | [9]

Nc1nc2[nH]cc(CCc3ccc(C(=O)NC(CCC(=O)O)C(=O)O)cc3)c2c(=O)[nH]1 (stereo not given)
active: [6] 135 nM | [8] 10000 nM
